Data taken from publication PMC7862700, “An all-to-all approach to the identification of sequence-specific readers for epigenetic DNA modifications on cytosine”.

Tests used:
Assay in all cases: DAPPL (digital affinity profiling via proximity ligation, sequencing); 10 mM Tris-HCl pH 7.5, 50 mM NaCl, 1 mM DTT, 4% glycerol, room temperature, 30 min; GST-TFs on glutathione beads, 16-mer random dsDNA library, 0.1% formaldehyde crosslink after washing; high values mean tight binding
FEV = biological target: T1, FEV (Homo sapiens, UniProt Q99581 1-238); details: protein: recombinant; tags: N-terminal GST; dsDNA, one strand shown
T1 sequence: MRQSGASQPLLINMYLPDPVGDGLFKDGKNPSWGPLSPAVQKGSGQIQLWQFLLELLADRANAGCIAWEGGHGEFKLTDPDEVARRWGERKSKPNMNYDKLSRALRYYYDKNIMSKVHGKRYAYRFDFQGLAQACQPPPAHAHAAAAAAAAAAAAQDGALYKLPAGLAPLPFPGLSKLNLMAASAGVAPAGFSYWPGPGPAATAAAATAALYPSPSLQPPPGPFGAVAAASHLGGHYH
Method in brief: (§1)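 GST fusions of human transcription factors were expressed in yeast and captured with glutathione beads. Once given DNA barcodes and pooled alongside a tag-only sample, they were incubated for 30 min at room temperature with 200 nmole of a random double-stranded 16-mer DNA library in Tris/NaCl/DTT/glycerol buffer, then washed, crosslinked (0.1% formaldehyde), proximity-ligated, PCR-amplified and sequenced on an Illumina NextSeq500. The binding signal of each hexamer is its read frequency for a factor divided by its frequency for the tag-only sample.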

ETV5 = ETV5 (Homo sapiens, UniProt P41161 1-510); details: protein: recombinant; tags: N-terminal GST; dsDNA, one strand shown
Method in brief: as §1

HSF1 = HSF1 (Homo sapiens, UniProt Q00613 1-529); details: protein: recombinant; tags: N-terminal GST; chain copies: 3; dsDNA, one strand shown
Method in brief: as §1

SPIC = biological target: T2, SPIC (Homo sapiens, UniProt Q8N5J4 1-248); details: protein: recombinant; tags: N-terminal GST; dsDNA, one strand shown
T2 sequence: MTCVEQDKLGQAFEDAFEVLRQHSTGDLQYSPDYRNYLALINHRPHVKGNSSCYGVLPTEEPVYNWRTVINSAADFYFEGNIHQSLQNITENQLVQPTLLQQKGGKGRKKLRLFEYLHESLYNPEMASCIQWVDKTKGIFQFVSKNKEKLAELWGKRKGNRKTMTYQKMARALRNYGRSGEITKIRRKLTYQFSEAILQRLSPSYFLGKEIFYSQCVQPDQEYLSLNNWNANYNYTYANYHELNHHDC
Method in brief: as §1

ELF4 = ELF4 (Homo sapiens, UniProt Q99607 1-663); details: protein: recombinant; tags: N-terminal GST; dsDNA, one strand shown
Method in brief: as §1

ELK4 = biological target: T3, ELK4 (Homo sapiens, UniProt P28324-2 1-405); details: protein: recombinant; tags: N-terminal GST; dsDNA, one strand shown
T3 sequence: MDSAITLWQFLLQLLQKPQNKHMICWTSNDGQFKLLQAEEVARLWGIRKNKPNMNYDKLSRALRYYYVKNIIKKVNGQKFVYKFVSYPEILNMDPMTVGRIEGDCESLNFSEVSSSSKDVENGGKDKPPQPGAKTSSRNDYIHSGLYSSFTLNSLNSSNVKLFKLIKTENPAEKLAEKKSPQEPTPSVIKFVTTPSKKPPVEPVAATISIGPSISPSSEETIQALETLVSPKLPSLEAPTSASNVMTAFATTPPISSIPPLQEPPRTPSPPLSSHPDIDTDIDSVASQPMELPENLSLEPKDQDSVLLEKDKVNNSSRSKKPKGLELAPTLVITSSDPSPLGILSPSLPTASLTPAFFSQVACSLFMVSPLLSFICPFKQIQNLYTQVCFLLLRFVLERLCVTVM
Method in brief: as §1

ETV2 = biological target: T4, ETV2 (Homo sapiens, UniProt O00321 1-342); details: protein: recombinant; tags: N-terminal GST; dsDNA, one strand shown
T4 sequence: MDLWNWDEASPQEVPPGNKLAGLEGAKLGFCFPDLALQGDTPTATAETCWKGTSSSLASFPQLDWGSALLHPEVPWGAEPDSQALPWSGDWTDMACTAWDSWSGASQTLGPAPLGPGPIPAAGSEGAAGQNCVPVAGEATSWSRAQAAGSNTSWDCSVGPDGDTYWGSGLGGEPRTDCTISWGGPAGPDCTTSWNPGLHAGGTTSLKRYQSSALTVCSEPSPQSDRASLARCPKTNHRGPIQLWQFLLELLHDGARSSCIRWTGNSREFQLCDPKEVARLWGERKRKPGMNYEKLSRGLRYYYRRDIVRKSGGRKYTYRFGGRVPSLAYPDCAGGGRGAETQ
Method in brief: as §1

ELF3 = biological target: T5, ELF3 (Homo sapiens, UniProt P78545 1-371); details: protein: recombinant; tags: N-terminal GST; dsDNA, one strand shown
T5 sequence: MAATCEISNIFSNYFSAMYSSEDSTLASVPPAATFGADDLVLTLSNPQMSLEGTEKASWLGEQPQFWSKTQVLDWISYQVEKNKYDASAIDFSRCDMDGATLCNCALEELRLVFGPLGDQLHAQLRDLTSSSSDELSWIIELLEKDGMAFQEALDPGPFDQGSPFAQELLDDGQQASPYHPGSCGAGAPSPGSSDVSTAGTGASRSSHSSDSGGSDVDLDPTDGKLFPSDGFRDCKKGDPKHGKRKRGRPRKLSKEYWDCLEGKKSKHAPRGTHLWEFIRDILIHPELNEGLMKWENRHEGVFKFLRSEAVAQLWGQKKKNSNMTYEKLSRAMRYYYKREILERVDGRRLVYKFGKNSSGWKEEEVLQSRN
Method in brief: as §1

CRX = CRX (Homo sapiens, UniProt O43186 1-299); details: protein: recombinant; tags: N-terminal GST; dsDNA, one strand shown
Method in brief: as §1

ETV1 = ETV1 (Homo sapiens, UniProt P50549 1-477); details: protein: recombinant; tags: N-terminal GST; dsDNA, one strand shown
Method in brief: as §1

Chain of HSF1 (Q00613 whole entry): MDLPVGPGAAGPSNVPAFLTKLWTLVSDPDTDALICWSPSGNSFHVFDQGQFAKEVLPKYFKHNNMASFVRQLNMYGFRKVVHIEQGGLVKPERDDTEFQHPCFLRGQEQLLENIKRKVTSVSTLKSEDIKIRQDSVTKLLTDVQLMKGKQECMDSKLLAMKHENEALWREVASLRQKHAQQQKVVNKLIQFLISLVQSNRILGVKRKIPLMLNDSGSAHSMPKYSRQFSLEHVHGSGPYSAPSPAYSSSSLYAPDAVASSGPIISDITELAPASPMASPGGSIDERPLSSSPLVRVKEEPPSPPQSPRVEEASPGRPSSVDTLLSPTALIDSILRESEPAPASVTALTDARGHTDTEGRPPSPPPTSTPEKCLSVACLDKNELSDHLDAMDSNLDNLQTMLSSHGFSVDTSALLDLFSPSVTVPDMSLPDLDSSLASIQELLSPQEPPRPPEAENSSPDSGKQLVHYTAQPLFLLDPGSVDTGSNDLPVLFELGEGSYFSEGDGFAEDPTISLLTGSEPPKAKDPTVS
Chain of ETV1 (P50549 whole entry): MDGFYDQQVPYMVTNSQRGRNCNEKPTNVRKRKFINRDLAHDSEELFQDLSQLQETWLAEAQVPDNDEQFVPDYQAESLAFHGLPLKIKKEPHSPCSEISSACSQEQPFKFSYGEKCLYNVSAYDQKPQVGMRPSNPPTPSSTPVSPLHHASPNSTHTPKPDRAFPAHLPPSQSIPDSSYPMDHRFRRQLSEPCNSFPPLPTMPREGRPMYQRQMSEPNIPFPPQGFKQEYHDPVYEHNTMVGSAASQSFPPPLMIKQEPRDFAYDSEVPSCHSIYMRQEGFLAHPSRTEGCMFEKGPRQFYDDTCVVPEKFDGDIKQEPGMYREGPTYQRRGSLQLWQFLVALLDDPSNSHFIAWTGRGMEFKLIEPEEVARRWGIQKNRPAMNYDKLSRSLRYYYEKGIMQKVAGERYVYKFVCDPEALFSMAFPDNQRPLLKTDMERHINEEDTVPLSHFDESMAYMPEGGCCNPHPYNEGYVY
Chain of ETV5 (P41161 whole entry): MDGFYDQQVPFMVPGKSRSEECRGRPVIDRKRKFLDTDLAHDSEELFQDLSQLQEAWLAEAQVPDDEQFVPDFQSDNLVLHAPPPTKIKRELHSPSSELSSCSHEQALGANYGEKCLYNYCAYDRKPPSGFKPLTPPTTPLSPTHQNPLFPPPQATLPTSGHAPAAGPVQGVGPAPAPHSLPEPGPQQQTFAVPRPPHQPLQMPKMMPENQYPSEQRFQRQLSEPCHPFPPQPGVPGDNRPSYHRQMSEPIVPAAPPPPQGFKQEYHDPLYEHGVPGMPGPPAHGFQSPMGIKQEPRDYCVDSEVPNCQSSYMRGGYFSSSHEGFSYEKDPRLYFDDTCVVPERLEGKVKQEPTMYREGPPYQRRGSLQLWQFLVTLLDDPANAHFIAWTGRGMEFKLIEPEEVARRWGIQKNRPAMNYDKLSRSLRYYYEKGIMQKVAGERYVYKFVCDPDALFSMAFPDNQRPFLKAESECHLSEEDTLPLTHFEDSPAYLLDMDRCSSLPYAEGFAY
Chain of CRX (O43186 whole entry): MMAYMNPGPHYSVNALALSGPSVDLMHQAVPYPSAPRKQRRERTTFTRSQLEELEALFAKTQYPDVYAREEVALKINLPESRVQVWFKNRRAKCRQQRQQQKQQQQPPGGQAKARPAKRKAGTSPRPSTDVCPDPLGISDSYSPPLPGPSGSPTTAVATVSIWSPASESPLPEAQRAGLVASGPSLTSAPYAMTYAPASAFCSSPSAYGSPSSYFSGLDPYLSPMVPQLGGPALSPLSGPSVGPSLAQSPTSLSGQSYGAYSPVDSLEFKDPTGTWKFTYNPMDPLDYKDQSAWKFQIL
Chain of ELF4 (Q99607 whole entry): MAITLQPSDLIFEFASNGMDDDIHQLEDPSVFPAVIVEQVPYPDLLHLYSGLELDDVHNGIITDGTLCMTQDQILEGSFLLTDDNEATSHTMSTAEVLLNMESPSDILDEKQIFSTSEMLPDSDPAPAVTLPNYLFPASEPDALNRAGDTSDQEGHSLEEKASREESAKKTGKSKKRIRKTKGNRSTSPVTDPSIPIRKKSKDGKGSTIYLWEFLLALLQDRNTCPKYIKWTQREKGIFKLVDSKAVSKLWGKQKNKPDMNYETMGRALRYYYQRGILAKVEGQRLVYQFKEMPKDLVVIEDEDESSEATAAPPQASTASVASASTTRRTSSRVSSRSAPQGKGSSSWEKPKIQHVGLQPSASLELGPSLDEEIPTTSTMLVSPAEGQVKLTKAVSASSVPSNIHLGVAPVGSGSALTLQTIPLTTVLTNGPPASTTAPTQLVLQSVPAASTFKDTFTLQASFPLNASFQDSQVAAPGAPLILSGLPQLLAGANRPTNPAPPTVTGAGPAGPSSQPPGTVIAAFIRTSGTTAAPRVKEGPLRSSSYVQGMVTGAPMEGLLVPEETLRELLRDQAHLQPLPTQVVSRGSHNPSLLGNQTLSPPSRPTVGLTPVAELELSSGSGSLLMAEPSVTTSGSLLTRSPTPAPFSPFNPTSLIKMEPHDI

Sequence: AATAAA
- binding signal (FEV): 1.22 fold enrichment (6-mer frequency, TF over GST control)
- binding signal (ETV5): 1.31 fold enrichment (6-mer frequency, TF over GST control)
- binding signal (HSF1): 1.42 fold enrichment (6-mer frequency, TF over GST control)
- binding signal (SPIC): 1.26 fold enrichment (6-mer frequency, TF over GST control)
- binding signal (ELF4): 1.29 fold enrichment (6-mer frequency, TF over GST control)
- binding signal (ELK4): 1.28 fold enrichment (6-mer frequency, TF over GST control)
- binding signal (ETV2): 1.21 fold enrichment (6-mer frequency, TF over GST control)
- binding signal (ELF3): 1.31 fold enrichment (6-mer frequency, TF over GST control)
- binding signal (CRX): 1.57 fold enrichment (6-mer frequency, TF over GST control)
- binding signal (ETV1): 1.23 fold enrichment (6-mer frequency, TF over GST control)
